# Results reported in PubChem BioAssay (EPA / NIEHS).
# Inconclusive results are not listed. Calls of active or inactive are those of the source. Rule for the calls: active = hit-call score of the fitted dose curve at least 0.9, where 1 is the maximum; inconclusive = response in the unintended direction; inactive = score below 0.9.
# Biological target: sheep Cyclooxygenase-1 (Cox1), PTGS1 (gene 443551) (UniProt P05979)
# Test: NVS_ENZ_oCOX1: NovaScreen (NVS) Enzymatic Assay for sheep Cyclooxygenase-1 (Cox1) (AID 2283239);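 note: actives reduce cyclooxygenase activity so potencies are for inhibitors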
# Description: NVS_ENZ_oCOX1 is a biochemical, single-readout assay that uses extracted gene-proteins from Ovine seminal vesicles in a tissue-based cell-free assay. Measurements were taken 0.66 hour after chemical dosing in a 96-well plate.NVS_ENZ_oCOX1 is one of one assay component(s) measured or calculated from the NVS_ENZ_oCOX1 assay. It is designed to make measurements of enzyme activity, a form of enzyme reporter, as detected with absorbance signals by Colorimetric technology.Data from the assay component NVS_ENZ_oCOX1 was analyzed into 1 assay endpoint. This assay endpoint, NVS_ENZ_oCOX1, was analyzed in the positive analysis fitting direction relative to DMSO as the negative control and baseline of activity. Using a type of enzyme reporter, loss-of-signal activity can be used to understand changes in the enzymatic activity as they relate to the gene PTGS1. Furthermore, this assay endpoint can be referred to as a primary readout, because this assay has produced multiple assay endpoints where this one serves a enzymatic activity function. To generalize the intended target to other relatable targets, this assay endpoint is annotated to the oxidoreductase intended target family, where the subfamily is cyclooxygenase.
# Binding assays used specific radioligands (tritiated, iodinated) with non-radioactive competitive displacement ligands in agonist or antagonist protocols (as indicated) and various reference compounds and inhibitors to titrate specific binding to receptors and transporters. Most enzyme assays (CYPs, kinases, phosphatases, proteases, HDACs) used recombinant protein and specific substrates (fluorescence mostly, some colorimetric and radioactive) and inhibitors, followed by a biochemical separation of substrate and product. All assays for the biochemical HTS were initially run in duplicate at a single concentration (10 uM for CYP450 assays and 25 uM for all others). […] Each assay was run with positive and negative controls, and concurrent controls on every plate. The follow-up (secondary) screen tested active chemical-pairs in concentration series, as well as a few additional assays not tested in the primary screen, some selected negative inactives, and several cases re-run in the concentration series for confirmatory purposes.
# sheep Cyclooxygenase-1 (Cox1), PTGS1 (gene 443551), sequence (P05979 whole entry, looked up): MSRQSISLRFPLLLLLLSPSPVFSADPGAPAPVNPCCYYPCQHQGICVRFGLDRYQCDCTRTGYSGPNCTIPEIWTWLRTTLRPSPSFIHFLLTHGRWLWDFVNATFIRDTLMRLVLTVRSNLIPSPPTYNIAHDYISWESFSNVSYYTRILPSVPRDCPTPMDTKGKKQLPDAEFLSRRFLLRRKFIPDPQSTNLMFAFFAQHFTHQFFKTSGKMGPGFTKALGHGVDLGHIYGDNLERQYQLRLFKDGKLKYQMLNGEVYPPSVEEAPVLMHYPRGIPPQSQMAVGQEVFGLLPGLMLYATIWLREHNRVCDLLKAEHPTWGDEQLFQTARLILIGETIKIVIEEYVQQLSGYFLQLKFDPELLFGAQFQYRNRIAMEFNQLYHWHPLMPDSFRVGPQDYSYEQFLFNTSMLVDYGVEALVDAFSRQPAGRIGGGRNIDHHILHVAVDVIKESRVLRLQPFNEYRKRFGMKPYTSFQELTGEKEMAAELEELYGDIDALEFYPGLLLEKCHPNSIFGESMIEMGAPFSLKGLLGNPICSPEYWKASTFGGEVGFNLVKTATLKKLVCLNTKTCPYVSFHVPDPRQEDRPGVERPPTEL
Structure (SMILES),AC50,outcome
Nc1ccc(N=Nc2ccccc2)cc1,4.49 µM (active),
[Cl-].[Cl-].[Hg+2],2.97 µM (active),
ClCCOCCCl,,inactive
c1ccc2c(c1)-c1cccc3cccc-2c13,,inactive
C1=Cc2cccc3cccc1c23,15.7 µM (active),
Clc1ccccc1Cl,,inactive
CN(C)[C@@H]1C(=O)C(C(N)=O)=C(O)[C@@]2(O)C(=O)C3=C(O)c4c(O)cccc4[C@@](C)(O)[C@H]3C[C@@H]12,,inactive
c1ccc(NNc2ccccc2)cc1,2.46 µM (active),
Cc1ccc(N)c(N)c1,42 µM (active),
Cc1cccc(N)c1N,,inactive
CN(C)c1ccc(C(=O)c2ccc(N(C)C)cc2)cc1,25.2 µM (active),
Nc1ccc(Cl)cc1N,4.69 µM (active),
Cc1cc(N=Nc2ccccc2C)ccc1N,11.8 µM (active),
